Assay results reported in PubChem BioAssay (NCATS).
Results filed as inconclusive are left out. The source made the active and inactive calls. Calls follow the shape of the dose curve; as a rule, active = well fitted curve in the direction sought with a large enough effect; inconclusive = small, poorly fitted or top-dose-only effect, or another doubt; inactive = no such curve, though single readings can be large; an effect the other way counts as inactive or inconclusive.

Tests used:
[1] = target: ATP-dependent 6-phosphofructokinase (Trypanosoma brucei brucei) (UniProt O15648); assay: qHTS Assay to Find Inhibitors of T. brucei phosphofructokinase: hit validation (AID 492961)
Sequence of ATP-dependent 6-phosphofructokinase (Trypanosoma brucei brucei) (O15648 whole entry, looked up): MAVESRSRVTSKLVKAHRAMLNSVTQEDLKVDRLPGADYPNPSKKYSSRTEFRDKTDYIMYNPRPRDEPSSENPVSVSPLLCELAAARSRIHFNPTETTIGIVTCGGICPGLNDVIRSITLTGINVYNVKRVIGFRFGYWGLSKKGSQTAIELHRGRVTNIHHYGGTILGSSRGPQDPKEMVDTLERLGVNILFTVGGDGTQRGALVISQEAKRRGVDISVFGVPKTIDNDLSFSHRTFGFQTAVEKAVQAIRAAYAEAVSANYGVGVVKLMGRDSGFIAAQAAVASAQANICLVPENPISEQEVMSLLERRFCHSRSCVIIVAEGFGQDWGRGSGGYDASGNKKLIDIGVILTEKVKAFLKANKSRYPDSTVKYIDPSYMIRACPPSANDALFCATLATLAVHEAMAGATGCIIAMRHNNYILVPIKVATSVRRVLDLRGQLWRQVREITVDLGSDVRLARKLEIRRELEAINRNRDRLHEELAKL
Outline: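 Luminescence from ADP-Glo reports ADP generated as T. brucei PFK (1.25 nM) phosphorylates 0.5 mM fructose-6-phosphate using 0.1 mM ATP. Reactions ran 45 min at room temperature, pH 8.0.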

[2] = target: Ubiquitin carboxyl-terminal hydrolase 1 (Homo sapiens) (UniProt O94782); assay: Inhibitors of USP1/UAF1: Pilot qHTS (AID 504865);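 also: rhodamine fluorescence freed from ubiquitin-rhodamine substrate followed over time; top concentration of the series differs between compounds; nearly all actives have a fitted effect of over 35% in size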
Sequence of Ubiquitin carboxyl-terminal hydrolase 1 (Homo sapiens) (O94782 whole entry, looked up): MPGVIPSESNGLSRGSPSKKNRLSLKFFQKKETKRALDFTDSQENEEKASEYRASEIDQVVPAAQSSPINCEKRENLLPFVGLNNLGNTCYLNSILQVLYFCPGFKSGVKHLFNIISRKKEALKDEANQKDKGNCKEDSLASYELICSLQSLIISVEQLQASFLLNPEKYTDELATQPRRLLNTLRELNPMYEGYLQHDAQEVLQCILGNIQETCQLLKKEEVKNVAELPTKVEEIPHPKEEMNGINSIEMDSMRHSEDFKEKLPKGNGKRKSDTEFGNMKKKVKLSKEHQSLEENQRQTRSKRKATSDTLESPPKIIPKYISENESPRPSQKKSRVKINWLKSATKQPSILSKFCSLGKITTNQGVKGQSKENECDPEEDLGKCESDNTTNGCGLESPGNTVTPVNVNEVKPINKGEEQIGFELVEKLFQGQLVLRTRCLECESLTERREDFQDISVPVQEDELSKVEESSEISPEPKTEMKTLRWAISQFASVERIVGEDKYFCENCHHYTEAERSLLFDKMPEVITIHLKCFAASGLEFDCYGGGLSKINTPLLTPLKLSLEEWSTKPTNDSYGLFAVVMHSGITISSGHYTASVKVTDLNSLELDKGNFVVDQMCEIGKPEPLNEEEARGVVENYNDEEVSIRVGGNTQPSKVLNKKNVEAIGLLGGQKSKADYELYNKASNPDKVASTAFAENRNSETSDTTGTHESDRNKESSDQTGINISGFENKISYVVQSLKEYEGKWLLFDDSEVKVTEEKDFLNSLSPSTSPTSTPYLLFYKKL
Outline: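 Deubiquitinase activity followed as kinetic rhodamine fluorescence release from 150 nM Ub-Rho. 1 nM USP1/UAF1 with compound, after 15 min room-temperature preincubation, in HEPES pH 7.8 buffer containing TCEP, EDTA, BSA and Tween-20.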

[3] = target: Luciferin 4-monooxygenase (Photinus pyralis) (UniProt P08659); assay: Biochemical firefly luciferase enzyme assay for NPC (AID 624030);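 also: purified P. pyralis luciferase at 10 nM with luciferin and ATP substrate; nearly all actives have a fitted effect of over 70% in size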
Sequence of Luciferin 4-monooxygenase (Photinus pyralis) (P08659 whole entry, looked up): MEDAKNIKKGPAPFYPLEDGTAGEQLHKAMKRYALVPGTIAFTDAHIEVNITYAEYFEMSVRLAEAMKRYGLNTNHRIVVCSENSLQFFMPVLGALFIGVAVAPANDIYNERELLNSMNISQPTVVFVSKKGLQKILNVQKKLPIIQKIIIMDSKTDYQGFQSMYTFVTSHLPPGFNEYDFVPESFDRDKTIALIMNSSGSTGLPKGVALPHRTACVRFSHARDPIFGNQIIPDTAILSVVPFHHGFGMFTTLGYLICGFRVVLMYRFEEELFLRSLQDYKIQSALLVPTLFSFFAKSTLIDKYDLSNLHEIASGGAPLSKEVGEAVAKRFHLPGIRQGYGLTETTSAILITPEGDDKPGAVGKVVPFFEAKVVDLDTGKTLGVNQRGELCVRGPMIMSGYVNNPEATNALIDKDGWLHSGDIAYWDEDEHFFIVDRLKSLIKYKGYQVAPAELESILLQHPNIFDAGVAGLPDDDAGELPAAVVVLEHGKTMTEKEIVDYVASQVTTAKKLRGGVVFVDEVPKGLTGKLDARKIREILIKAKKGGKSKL
Outline: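 Purified P. pyralis luciferase at 10 nM in 50 mM Tris Acetate (final), luminescence read within 5 minutes of enzyme addition to compounds. Activity normalised to PTC124 versus DMSO; concentration-response curves classed by r2, magnitude and activity.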

[4] = S16 Schwann cell viability assay (CellTiter-Glo assay) (AID 624031);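 also: cellular ATP luminescence as a viability measure; nearly all actives have a fitted effect of over 70% in size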
Outline: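 Native S16 rat Schwann cells, 500-750 cells/well in DMEM with 10% FBS, dosed with compound after overnight culture and incubated 24h at 37 degree Celsius/5% CO2. Viability by CellTiter-Glo luminescence; % activity normalized to no-cell wells and DMSO-treated cells.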

[5] = S16 Schwann cell PMP22 intronic element firefly luciferase assay (AID 624032); also: nearly all actives have a fitted effect of over 30% in size
Outline: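 Rat S16 Schwann cells stably carrying firefly luciferase driven by a PMP22 intronic element, in 10% FBS, treated 24 h at 37 C. ONE-Glo luminescence normalized to PTC124 control and DMSO (0%); curves classed by r2, magnitude and activity.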

3D7 = assay: qHTS profiling for inhibitors of Plasmodium falciparum proliferation (AID 504749); also: nearly all actives have a fitted effect of over 60% in size; conditions: P. falciparum in erythrocytes, SYBR Green DNA, 72 h; series mostly up to 28.7 µM
Outline: (§1)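 Each compound contacts P. falciparum-infected red blood cells for 72 h at 37 C; lysis buffer (Tris, EDTA, saponin, Triton X, SYBR Green I) is added and fluorescence measured next morning; values normalized to controls.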

7G8 = assay: as above; conditions: P. falciparum in erythrocytes, SYBR Green DNA, 72 h; series mostly up to 28.7 µM
Outline: as §1

ATS95 = assay: as above; conditions: P. falciparum in erythrocytes, SYBR Green DNA, 72 h; series mostly up to 28.7 µM
Outline: as §1

CP192 = assay: as above; conditions: P. falciparum in erythrocytes, SYBR Green DNA, 72 h; series mostly up to 28.7 µM
Outline: as §1

CP194 = assay: as above; conditions: P. falciparum in erythrocytes, SYBR Green DNA, 72 h; series mostly up to 28.7 µM
Outline: as §1

CP201 = assay: as above; conditions: P. falciparum in erythrocytes, SYBR Green DNA, 72 h; series mostly up to 28.7 µM
Outline: as §1

CP211 = assay: as above; conditions: P. falciparum in erythrocytes, SYBR Green DNA, 72 h; series mostly up to 28.7 µM
Outline: as §1

CP215 = assay: as above; conditions: P. falciparum in erythrocytes, SYBR Green DNA, 72 h; series mostly up to 28.7 µM
Outline: as §1

CP237 = assay: as above; conditions: P. falciparum in erythrocytes, SYBR Green DNA, 72 h; series mostly up to 28.7 µM
Outline: as §1

CP260 = assay: as above; conditions: P. falciparum in erythrocytes, SYBR Green DNA, 72 h; series mostly up to 28.7 µM
Outline: as §1

CP262 = assay: as above; conditions: P. falciparum in erythrocytes, SYBR Green DNA, 72 h; series mostly up to 28.7 µM
Outline: as §1

CP268 = assay: as above; conditions: P. falciparum in erythrocytes, SYBR Green DNA, 72 h; series mostly up to 28.7 µM
Outline: as §1

CP269 = assay: as above; conditions: P. falciparum in erythrocytes, SYBR Green DNA, 72 h; series mostly up to 28.7 µM
Outline: as §1

CP286 = assay: as above; conditions: P. falciparum in erythrocytes, SYBR Green DNA, 72 h; series mostly up to 28.7 µM
Outline: as §1

CP291 = assay: as above; conditions: P. falciparum in erythrocytes, SYBR Green DNA, 72 h; series mostly up to 28.7 µM
Outline: as §1

CP297 = assay: as above; conditions: P. falciparum in erythrocytes, SYBR Green DNA, 72 h; series mostly up to 28.7 µM
Outline: as §1

CP305 = assay: as above; conditions: P. falciparum in erythrocytes, SYBR Green DNA, 72 h; series mostly up to 28.7 µM
Outline: as §1

CP315 = assay: as above; conditions: P. falciparum in erythrocytes, SYBR Green DNA, 72 h; series mostly up to 28.7 µM
Outline: as §1

CP325 = assay: as above; conditions: P. falciparum in erythrocytes, SYBR Green DNA, 72 h; series mostly up to 28.7 µM
Outline: as §1

CP329 = assay: as above; conditions: P. falciparum in erythrocytes, SYBR Green DNA, 72 h; series mostly up to 28.7 µM
Outline: as §1

CP335 = assay: as above; conditions: P. falciparum in erythrocytes, SYBR Green DNA, 72 h; series mostly up to 28.7 µM
Outline: as §1

DIV14 = assay: as above; conditions: P. falciparum in erythrocytes, SYBR Green DNA, 72 h; series mostly up to 28.7 µM
Outline: as §1

DIV17 = assay: as above; conditions: P. falciparum in erythrocytes, SYBR Green DNA, 72 h; series mostly up to 28.7 µM
Outline: as §1

DIV30 = assay: as above; conditions: P. falciparum in erythrocytes, SYBR Green DNA, 72 h; series mostly up to 28.7 µM
Outline: as §1

Dd2 = assay: as above; conditions: P. falciparum in erythrocytes, SYBR Green DNA, 72 h; series mostly up to 28.7 µM
Outline: as §1

FAB9 = assay: as above; conditions: P. falciparum in erythrocytes, SYBR Green DNA, 72 h; series mostly up to 28.7 µM
Outline: as §1

GB4 = assay: as above; conditions: P. falciparum in erythrocytes, SYBR Green DNA, 72 h; series mostly up to 28.7 µM
Outline: as §1

HB3 = assay: as above; conditions: P. falciparum in erythrocytes, SYBR Green DNA, 72 h; series mostly up to 28.7 µM
Outline: as §1

ICS = assay: as above; conditions: P. falciparum in erythrocytes, SYBR Green DNA, 72 h; series mostly up to 28.7 µM
Outline: as §1

JCK = assay: as above; conditions: P. falciparum in erythrocytes, SYBR Green DNA, 72 h; series mostly up to 28.7 µM
Outline: as §1

P94_40 = assay: as above; conditions: P. falciparum in erythrocytes, SYBR Green DNA, 72 h; series mostly up to 28.7 µM
Outline: as §1

PAD = assay: as above; conditions: P. falciparum in erythrocytes, SYBR Green DNA, 72 h; series mostly up to 28.7 µM
Outline: as §1

PC15 = assay: as above; conditions: P. falciparum in erythrocytes, SYBR Green DNA, 72 h; series mostly up to 28.7 µM
Outline: as §1

PC26 = assay: as above; conditions: P. falciparum in erythrocytes, SYBR Green DNA, 72 h; series mostly up to 28.7 µM
Outline: as §1

PC49 = assay: as above; conditions: P. falciparum in erythrocytes, SYBR Green DNA, 72 h; series mostly up to 28.7 µM
Outline: as §1

SC27B = assay: as above; conditions: P. falciparum in erythrocytes, SYBR Green DNA, 72 h; series mostly up to 28.7 µM
Outline: as §1

TAB113 = assay: as above; conditions: P. falciparum in erythrocytes, SYBR Green DNA, 72 h; series mostly up to 28.7 µM
Outline: as §1

W2 = assay: as above; conditions: P. falciparum in erythrocytes, SYBR Green DNA, 72 h; series mostly up to 28.7 µM
Outline: as §1

Measured: Potency

Cc1cncc(C(=O)O)[n+]1[O-]
inactive: [1] | [2] | [3] | [4] | [5] | 3D7 | 7G8 | ATS95 | CP192 | CP194 | CP201 | CP211 | CP215 | CP237 | CP260 | CP262 | CP268 | CP269 | CP286 | CP291 | CP297 | CP305 | CP315 | CP325 | CP329 | CP335 | DIV14 | DIV17 | DIV30 | Dd2 | FAB9 | GB4 | HB3 | ICS | JCK | P94_40 | PAD | PC15 | PC26 | PC49 | SC27B | TAB113 | W2
